This note sets out measurements from PubChem BioAssay (NCATS).

Test [1] is described as follows: Cytometric Cell-Based qHTS for Inhibitors of the mTORC1 Signaling Pathway in MEF (Tsc2-/-, p53-/-) Cells (AID 2660).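 Note: Tsc2 and p53 null MEFs carrying empty vector with compound for 24 h; percent of cells above a phospho-rpS6 to PI ratio cutoff in each well; series mostly up to about 38 µM.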 Summed up: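 Percent of cells positive for normalized phospho-S6 staining is reported, with the cutoff set from rapamycin (7.5 nM) versus DMSO wells. Tsc2-/-, p53-/- MEFs received compound for 24 hrs.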
The nature of test [2]: High Content Imaging Cell-Based qHTS for Inhibitors of the mTORC1 Signaling Pathway in MEF (Tsc2-/-, p53-/-) Cells (AID 2666).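 Note: percent of cells scored positive for phospho-rpS6 Ser235/236 immunostaining by imaging.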 Put shortly: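 Inhibition of rpS6 phosphorylation is measured by immunofluorescence imaging in empty-vector Tsc2-/-, p53-/- mouse embryonic fibroblasts after 24 hrs compound exposure at 37 degree Celsius. Results are reported as % positive cells per well.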
A general note: In qHTS, concentration-response curves come from the screen itself.

The nature of test [3]: High Content Imaging Cell-Based qHTS for Inhibitors of the mTORC1 Signaling Pathway in MEF Cells (AID 2667).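 Note: Tsc2-/- p53-/- MEFs stably re-expressing wild-type Tsc2 exposed 24 h; series mostly up to about 38 µM.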 Put shortly: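 Fixed-cell imaging of phospho-S6 (Ser235/236, Alexa-488) after 24 hrs of compound treatment at 37 degree Celsius. Signal was normalized to Hoechst, and thresholds from the highest and lowest wells split cells into % active versus % non-active.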
The nature of test [4]: Cytometry Cell-Based qHTS for Inhibitors of the mTORC1 Signaling Pathway in MEF cells (AID 2668).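 Note: Tsc2-/- p53-/- mouse embryonic fibroblasts stably re-expressing wild-type Tsc2; percent cells positive for phospho-rpS6 Ser235/236 relative to propidium iodide stain; series mostly up to about 38 µM.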 Summed up:
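Phospho-rpS6 (Ser235/236) immunofluorescence over PI signal, scored as % positive cells using thresholds from 7.5 nM rapamycin and DMSO wells, after 24 h compound exposure of WT-Tsc2-rescued Tsc2-/-, p53-/- MEFs. PI cell count recorded for viability.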

A short description of test [5]: Validation screen for small molecules that induce DNA re-replication in MCF 10A normal breast cells (AID 463097). Note: nearly all actives have a fitted effect of over 60% in size. Summed up:
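Read-out is Hoechst total nuclear intensity by fluorescence scanning imager, flagging increased high-DNA-content nuclei. Compounds were incubated with MCF 10A cells for 48 hr (37 C, 5% CO2) before 40 min staining.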

Test [6] deals with Ubiquitin carboxyl-terminal hydrolase 2 (Homo sapiens) (UniProt O75604). Kind of test: qHTS Validation Assay for Inhibitors of Ubiquitin-specific Protease USP2a Using CHOP2 as the Reporter (AID 463106). Put shortly: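 Inhibition is expressed relative to NEM as the full-inhibition control, with concentration-response curves classed by fit quality, magnitude and activity. Enzyme (USP2 core, 10nM) meets 25nM Ub-CHOP2 after compound preincubation; readings are taken at 60min.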
Chain of Ubiquitin carboxyl-terminal hydrolase 2 (Homo sapiens) (O75604 whole entry, looked up): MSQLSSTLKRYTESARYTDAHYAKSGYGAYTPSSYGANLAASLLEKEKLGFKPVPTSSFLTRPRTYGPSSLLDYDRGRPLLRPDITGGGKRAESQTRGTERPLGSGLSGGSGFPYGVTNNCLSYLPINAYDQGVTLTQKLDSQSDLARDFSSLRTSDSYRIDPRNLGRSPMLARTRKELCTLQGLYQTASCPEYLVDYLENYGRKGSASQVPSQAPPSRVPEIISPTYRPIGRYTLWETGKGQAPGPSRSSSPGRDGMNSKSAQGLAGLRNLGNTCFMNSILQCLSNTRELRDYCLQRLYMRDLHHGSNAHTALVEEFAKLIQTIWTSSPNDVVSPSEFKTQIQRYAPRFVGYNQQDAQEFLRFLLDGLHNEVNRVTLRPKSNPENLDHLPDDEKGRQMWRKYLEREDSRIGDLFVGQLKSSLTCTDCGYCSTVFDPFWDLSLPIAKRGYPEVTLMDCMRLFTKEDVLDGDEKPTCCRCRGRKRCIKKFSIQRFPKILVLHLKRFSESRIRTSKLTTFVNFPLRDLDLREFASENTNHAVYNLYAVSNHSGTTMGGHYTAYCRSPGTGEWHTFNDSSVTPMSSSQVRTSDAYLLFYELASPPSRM

The target of test [7] is DNA polymerase III PolC-type (Bacillus subtilis (strain 168)) (UniProt P13267). Kind of test: qHTS Validation Assay for the Inhibitors of DNA Replication in Gram-Positive Bacteria (AID 485295).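 Note: reconstituted holoenzyme with PolC plus beta clamp SSB and primase; PicoGreen fluorescence of double-stranded DNA made on primed circular M13 template; series mostly up to about 57 µM.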 Put shortly:
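Double-stranded DNA product detected by PicoGreen fluorescence after EDTA quench. Compound incubated with B. subtilis holoenzyme (PolC, beta subunit, SSB, primase) before substrate addition; primed replication of M13Gori with dNTPs and NTPs at room temperature; DMSO defines 0% inhibition.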

Test [8] concerns the target Tumor susceptibility gene 101 protein (Homo sapiens) (UniProt Q99816). Description: qHTS Validation Assay for Iinhibitors of HIV-1 Budding by Blocking the Interaction of PTAP/TSG101 (AID 485342; calls by dose curve). Put shortly: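 Fluorescence polarization of 50 nM FITC-PTAP peptide bound to 10 uM Tsg101 binding domain was read after 20 min room-temperature incubation with compounds, in 10 mM HEPES pH 7.5, 0.15 M NaCl, 0.01% Tween 20.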

The nature of test [9]: qHTS Validation Assay to Find Inhibitors of Chronic Active B-Cell Receptor Signaling (AID 485345; active = well fitted curve in the direction sought with a large enough effect in the main read-out, with a control signal flat, not every such curve was filed as active). Put shortly:
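TMD8 ABC-DLBCL cells with dox-inducible green luciferase–IκBα fusion and red native luciferase; compounds 46 uM–3 nM, 4 h at 37C with doxycycline in 0.5% FBS IMDM. Green/red ratio normalized to basal and 10 uM MG-132.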

The target of test [10] is Beta-2 adrenergic receptor (Homo sapiens) (UniProt P07550). Kind of test: qHTS validation assay of beta-arrestin-biased ligands of beta2-adrenergic receptor (AID 485366). Put shortly: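 Screening used a titration range of up to 46 microM in a beta-arrestin recruitment Tango luciferase assay. Cells in 1% FBS medium were treated 18 hr at 37 degrees C, and luminescence was normalized to %Activity.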
Chain of Beta-2 adrenergic receptor (Homo sapiens) (P07550 whole entry, looked up): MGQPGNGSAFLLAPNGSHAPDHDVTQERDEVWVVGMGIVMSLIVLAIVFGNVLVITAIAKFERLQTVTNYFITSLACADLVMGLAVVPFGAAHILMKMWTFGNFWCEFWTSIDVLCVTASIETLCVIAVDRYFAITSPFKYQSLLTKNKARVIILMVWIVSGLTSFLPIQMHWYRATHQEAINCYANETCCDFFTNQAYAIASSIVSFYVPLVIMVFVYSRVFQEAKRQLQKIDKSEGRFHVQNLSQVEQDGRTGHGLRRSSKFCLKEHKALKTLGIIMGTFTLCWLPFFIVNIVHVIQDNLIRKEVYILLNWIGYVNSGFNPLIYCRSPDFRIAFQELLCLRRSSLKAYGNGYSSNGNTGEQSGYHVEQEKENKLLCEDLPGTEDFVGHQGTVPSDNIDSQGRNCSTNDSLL

The target of test [11] is ATP-dependent 6-phosphofructokinase (Trypanosoma brucei brucei) (UniProt O15648). Description: qHTS Validation Assay to Find Inhibitors of T. brucei phosphofructokinase (AID 485368). Note: potency is the fitted concentration of half-maximal effect. Summed up:
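PFK-generated ADP was measured after 45 min at room temperature using ADP-Glo. The reaction contained 0.5 mM F6P and 0.1 mM ATP.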

The nature of test [12]: Quantitative high throughput screen for delayed death inhibitors of the malarial parasite plastid, 96 hour incubation (AID 488745). Note: series mostly up to about 29 µM; nearly all actives have a fitted effect of over 70% in size. Summed up: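 Decreased firefly luciferase luminescence indicates inhibited growth of reporter-integrated P. falciparum after two generations (96 h, 37 C, 5% CO2). Infected erythrocytes at 0.1% parasitemia, 2% hematocrit, in Albumax-supplemented RPMI 1640.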

Test [13] in a line: Quantitative high throughput screen for delayed death inhibitors of the malarial parasite plastid, 48 hour incubation (AID 488752). Note: nearly all actives have a fitted effect of over 65% in size. Put shortly:
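One-generation (48 h) growth assay: a decrease in luciferase signal from an integrated reporter in P. falciparum-infected red cells (0.1% parasitemia, 2% hematocrit) after compound exposure at 37 C indicates parasite inhibition.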

In test [14] the target is Thioredoxin reductase 1, cytoplasmic (Rattus norvegicus) (UniProt O89049). Description: qHTS Assay for Substrates of Mammalian Selenoprotein Thioredoxin Reductase 1 (TrxR1) (AID 488772).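 Note: series mostly up to about 57 µM; a drop in NADPH fluorescence below the no-compound background marks a TrxR1 substrate.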 Summed up: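 In this dual-purpose format, potential substrates are identified from the first fluorescence read after selenite addition, not from the 8-minute delta. Rat enzyme is preincubated with NADPH and then with compound at ~22 deg C.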
Chain of Thioredoxin reductase 1, cytoplasmic (Rattus norvegicus) (O89049 whole entry, looked up): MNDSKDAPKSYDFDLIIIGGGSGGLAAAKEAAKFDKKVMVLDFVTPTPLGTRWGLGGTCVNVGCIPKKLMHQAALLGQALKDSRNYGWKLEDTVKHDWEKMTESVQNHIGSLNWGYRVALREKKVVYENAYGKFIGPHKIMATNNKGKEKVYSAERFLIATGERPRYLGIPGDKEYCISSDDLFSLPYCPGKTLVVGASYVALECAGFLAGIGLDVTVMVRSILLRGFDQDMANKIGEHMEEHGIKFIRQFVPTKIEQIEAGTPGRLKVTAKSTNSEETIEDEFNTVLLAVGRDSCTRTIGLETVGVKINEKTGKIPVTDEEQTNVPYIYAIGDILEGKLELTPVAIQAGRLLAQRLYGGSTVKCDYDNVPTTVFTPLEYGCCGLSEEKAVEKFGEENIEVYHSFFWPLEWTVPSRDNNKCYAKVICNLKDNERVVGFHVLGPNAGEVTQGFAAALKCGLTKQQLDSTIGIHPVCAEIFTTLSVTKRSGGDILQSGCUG

For test [15], the target named is Flap endonuclease 1 (Homo sapiens) (UniProt P39748). Description: qHTS Validation Assay for the Inhibitors of Human Flap endonuclease 1 (FEN1) (AID 488816). Put shortly: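 Steps: add FEN1 (10 nM reagent) or buffer only; pin compounds; hold 15 min at room temperature; start with substrate, 50 nM final; read at 0 and 15 min; correct, normalize and fit a four-parameter Hill curve.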
Chain of Flap endonuclease 1 (Homo sapiens) (P39748 whole entry, looked up): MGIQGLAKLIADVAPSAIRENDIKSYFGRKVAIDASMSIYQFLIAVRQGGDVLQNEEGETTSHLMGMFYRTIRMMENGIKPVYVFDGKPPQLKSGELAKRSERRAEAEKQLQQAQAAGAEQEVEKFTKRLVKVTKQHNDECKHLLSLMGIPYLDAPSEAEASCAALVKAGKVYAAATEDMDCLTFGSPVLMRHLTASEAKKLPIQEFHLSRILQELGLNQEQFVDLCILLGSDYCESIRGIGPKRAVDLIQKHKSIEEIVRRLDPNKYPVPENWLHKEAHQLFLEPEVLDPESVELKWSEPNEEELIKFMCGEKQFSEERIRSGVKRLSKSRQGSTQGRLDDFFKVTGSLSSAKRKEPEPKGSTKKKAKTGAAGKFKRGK

The target of test [16] is M-phase phosphoprotein 8 (Homo sapiens) (UniProt Q99549). Kind of test: qHTS Validation Assay for Inhibitors for MPP8 Chromodomain Interactions with Methylated Histone Tails (AID 488949). Note: nearly all actives have a fitted effect of over 55% in size. Note: potency is the fitted concentration of half-maximal effect. Put shortly:
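AlphaScreen proximity signal from streptavidin donor and Ni-chelate acceptor beads (10 ug/mL each) reported binding of MPP8 to trimethyl-K9 H3(1-18) peptide, both at 50 nM. The complex formed 30 min before a 30 min compound exposure at room temperature, in PBS pH 7.4.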

The target of test [17] is Thioredoxin reductase 1, cytoplasmic (Rattus norvegicus) (UniProt O89049). Kind of test: qHTS Assay for Inhibitors of Mammalian Selenoprotein Thioredoxin Reductase 1 (TrxR1) (AID 488773).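 Note: drop in NADPH fluorescence over an 8 min run after selenite addition; series mostly up to about 57 µM; nearly all actives have a fitted effect of over 40% in size.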 To be noted: Potency: inhibition. Put shortly: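 Inhibition is scored from the loss of NADPH fluorescence between first and last reads of an 8-min kinetic run. Selenite (400 uM) was the substrate, added after 15 min compound preincubation at room temperature.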

Test [18] concerns the target Chromobox protein homolog 1 (Homo sapiens) (UniProt P83916). Kind of test: qHTS Validation Assay for Inhibitors of HP1-beta Chromodomain Interactions with Methylated Histone Tails (AID 488953). Note: nearly all actives have a fitted effect of over 50% in size. Note: potency is the fitted concentration of half-maximal effect. Summed up:
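AlphaScreen proximity signal from streptavidin donor and nickel chelate acceptor beads (final 10 ug/mL) after 30 min dark incubation. Compounds had 30 min at room temperature with preformed complex of 50 nM HP1-beta and 50 nM b-H3(1-18)K9me3 in PBS pH 7.4 with 0.01% Tween-20.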

Each structure is given as a SMILES string. Results filed as inconclusive are left out. More than one record can exist for a structure, and the calls need not agree. Active and inactive are the calls of the source. Unless noted, calls come from the whole dose curve; as a rule, active = well fitted curve in the direction sought with a large enough effect; inconclusive = small, poorly fitted or top-dose-only effect, or another doubt; inactive = no such curve, though single readings can be large; an effect the other way counts as inactive or inconclusive.

Chain of Tumor susceptibility gene 101 protein (Homo sapiens) (Q99816 whole entry, looked up, the tested form may be a part): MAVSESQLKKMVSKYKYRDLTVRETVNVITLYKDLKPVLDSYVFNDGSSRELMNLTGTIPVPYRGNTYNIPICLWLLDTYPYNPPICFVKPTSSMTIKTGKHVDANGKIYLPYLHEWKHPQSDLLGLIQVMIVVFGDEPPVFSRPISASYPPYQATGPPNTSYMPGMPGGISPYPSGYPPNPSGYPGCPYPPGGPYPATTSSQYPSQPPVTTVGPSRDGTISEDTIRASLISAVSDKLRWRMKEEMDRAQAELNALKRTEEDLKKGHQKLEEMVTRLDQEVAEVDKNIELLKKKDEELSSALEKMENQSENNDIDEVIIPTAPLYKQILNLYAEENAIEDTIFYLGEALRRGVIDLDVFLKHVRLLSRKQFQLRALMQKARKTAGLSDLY
Chain of DNA polymerase III PolC-type (Bacillus subtilis (strain 168)) (P13267 whole entry, looked up): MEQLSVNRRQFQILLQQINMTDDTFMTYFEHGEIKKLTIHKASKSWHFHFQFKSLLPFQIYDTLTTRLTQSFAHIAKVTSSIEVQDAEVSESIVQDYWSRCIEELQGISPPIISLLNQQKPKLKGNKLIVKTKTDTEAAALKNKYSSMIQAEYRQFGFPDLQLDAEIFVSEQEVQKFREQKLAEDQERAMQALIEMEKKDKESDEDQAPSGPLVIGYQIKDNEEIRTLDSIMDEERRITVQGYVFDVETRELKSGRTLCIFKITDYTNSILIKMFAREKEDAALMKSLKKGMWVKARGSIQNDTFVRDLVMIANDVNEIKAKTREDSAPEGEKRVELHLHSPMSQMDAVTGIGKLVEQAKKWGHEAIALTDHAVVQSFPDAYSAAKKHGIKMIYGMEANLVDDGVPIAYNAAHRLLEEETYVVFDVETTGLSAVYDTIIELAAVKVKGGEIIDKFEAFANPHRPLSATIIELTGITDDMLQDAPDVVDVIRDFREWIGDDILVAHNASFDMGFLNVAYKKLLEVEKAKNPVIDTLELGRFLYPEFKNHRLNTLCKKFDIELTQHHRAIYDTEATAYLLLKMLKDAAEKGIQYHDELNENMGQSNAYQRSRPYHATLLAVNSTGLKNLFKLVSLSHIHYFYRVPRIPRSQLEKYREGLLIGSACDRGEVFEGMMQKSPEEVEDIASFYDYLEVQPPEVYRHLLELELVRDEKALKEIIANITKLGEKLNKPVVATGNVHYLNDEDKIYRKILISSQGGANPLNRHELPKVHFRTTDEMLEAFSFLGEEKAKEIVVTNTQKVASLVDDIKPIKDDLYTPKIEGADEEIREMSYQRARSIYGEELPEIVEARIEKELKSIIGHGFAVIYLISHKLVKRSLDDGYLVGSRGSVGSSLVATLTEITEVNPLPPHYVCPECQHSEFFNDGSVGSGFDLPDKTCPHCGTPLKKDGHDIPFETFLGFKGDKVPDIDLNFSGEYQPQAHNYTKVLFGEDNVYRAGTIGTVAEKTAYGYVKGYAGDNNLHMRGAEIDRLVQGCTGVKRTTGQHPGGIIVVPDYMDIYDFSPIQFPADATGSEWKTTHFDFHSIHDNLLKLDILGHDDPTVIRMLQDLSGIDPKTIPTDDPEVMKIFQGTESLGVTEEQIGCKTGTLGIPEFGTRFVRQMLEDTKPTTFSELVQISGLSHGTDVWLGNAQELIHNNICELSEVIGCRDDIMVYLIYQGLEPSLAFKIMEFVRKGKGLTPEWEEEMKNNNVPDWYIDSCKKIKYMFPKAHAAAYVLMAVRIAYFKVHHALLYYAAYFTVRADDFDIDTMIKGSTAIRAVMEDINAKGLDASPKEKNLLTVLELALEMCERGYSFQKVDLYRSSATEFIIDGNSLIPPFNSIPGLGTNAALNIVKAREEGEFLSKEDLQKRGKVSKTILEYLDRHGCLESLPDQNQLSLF
Chain of Chromobox protein homolog 1 (Homo sapiens) (P83916 whole entry, looked up): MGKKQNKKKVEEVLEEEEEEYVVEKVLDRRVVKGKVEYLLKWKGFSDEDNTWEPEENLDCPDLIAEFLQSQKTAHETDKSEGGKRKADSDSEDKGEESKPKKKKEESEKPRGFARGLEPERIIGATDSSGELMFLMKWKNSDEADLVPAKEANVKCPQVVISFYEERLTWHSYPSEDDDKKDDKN
Chain of M-phase phosphoprotein 8 (Homo sapiens) (Q99549 whole entry, looked up): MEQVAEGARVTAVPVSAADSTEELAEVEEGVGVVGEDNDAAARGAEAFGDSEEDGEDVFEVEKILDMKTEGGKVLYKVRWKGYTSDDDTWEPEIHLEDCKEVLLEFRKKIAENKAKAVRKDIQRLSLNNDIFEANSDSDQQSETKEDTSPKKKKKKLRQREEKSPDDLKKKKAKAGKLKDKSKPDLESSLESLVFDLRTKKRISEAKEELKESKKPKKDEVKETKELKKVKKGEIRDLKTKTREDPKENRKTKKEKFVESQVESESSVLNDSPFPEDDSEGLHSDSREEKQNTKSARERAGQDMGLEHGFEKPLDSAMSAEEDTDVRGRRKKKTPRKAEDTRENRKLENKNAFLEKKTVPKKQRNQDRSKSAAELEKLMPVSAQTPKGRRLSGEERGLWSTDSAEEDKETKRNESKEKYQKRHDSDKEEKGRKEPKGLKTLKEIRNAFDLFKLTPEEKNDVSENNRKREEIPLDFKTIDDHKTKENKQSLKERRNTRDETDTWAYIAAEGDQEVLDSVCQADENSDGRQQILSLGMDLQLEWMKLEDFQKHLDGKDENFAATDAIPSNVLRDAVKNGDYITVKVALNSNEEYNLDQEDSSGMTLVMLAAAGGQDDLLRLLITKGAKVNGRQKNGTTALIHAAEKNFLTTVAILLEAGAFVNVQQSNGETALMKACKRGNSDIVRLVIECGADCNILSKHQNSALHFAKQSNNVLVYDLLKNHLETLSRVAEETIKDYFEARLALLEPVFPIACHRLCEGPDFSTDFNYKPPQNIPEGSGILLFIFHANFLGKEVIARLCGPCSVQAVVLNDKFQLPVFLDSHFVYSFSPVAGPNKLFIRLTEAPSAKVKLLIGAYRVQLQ

As to `CCCCN1CCC(n2c(=O)[nH]c3ccccc32)CC1`, the compound was classed as inactive in test [1], in test [8], in test [9] and in [10]. The Potency result in test [2], in test [3], in test [4], in test [5], in test [6] and in test [7] was “inactive” throughout. In addition, the Potency entry in test [11], in test [12], in [13], in test [14], in [15] and in [16] was “inactive” each time.
Regarding `NCCCCC(=O)O`, the compound was called inactive in test [1], in test [8], in [9] and in [10]. Also, the Potency result in test [2], in test [3], in test [4], in [5], in test [6] and in test [7] was “inactive” each time. In addition, the Potency entry in [12], in test [13], in test [14], in [17], in [15] and in test [16] was “inactive” throughout. In test [18], the Potency entry is “inactive”.
As to `Cc1ccc(O)c(N=Nc2ccccc2)n1`, the compound was classed as inactive in [1], in [8], in test [9] and in [10]. The Potency result in test [2], in [3], in [4], in test [5], in test [6] and in test [7] was “inactive” each time. For the same compound, the Potency entry in test [12], in [13], in test [14] and in test [15] was “inactive” in each case. The Potency is 15.1 µM (active) in test [11]; 39.8 µM (active) and inactive in test [16]; 44.7 µM (active) in [18].
For `Oc1ccc(C2CNCc3sccc32)cc1O` (stereo unspecified), the compound was called inactive in test [1], in test [8], in test [9] and in [10]. For the same compound, the Potency result in test [2], in [3], in [4], in [5], in test [6] and in test [7] was “inactive” in each case. The Potency entry in test [13], in test [14], in [15], in test [16] and in test [18] was “inactive” each time.
On to `NC(CCCP(=O)(O)O)C(=O)O` (stereo unspecified), for which the compound was classed as inactive in test [1], in [8], in test [9] and in test [10]. In addition, the Potency entry in [2], in test [3], in test [4], in [5], in [6] and in [7] was “inactive” in each case. The Potency entry in test [12], in test [13], in [14], in test [17], in test [15] and in [16] was “inactive” each time. The Potency entry in test [18] is “inactive”.
In the case of `COc1cccc(OC)c1OCCNCC1COc2ccccc2O1` (stereo unspecified), the result in test [1], in test [8], in [9] and in test [10] was inactive. The Potency entry in test [2], in test [3], in test [4], in [5], in test [6] and in test [7] was “inactive” throughout. The Potency entry in [12], in test [13], in [14], in test [17], in [15] and in [16] was “inactive” throughout. Moreover, the Potency result in test [18] was “inactive”.
For the compound `O=C(O)[C@@H]1C[C@@H](C(=O)O)N1`, the compound was called inactive in [1], in test [8], in test [9] and in test [10]. The Potency result in test [2], in test [3], in [4], in [5], in [6] and in test [7] was “inactive” throughout. Besides, the Potency entry in [12], in [13], in test [14], in test [17], in test [15] and in test [16] was “inactive” throughout. The Potency result in test [18] was “inactive”.
